High-throughput results deposited in PubChem BioAssay by several laboratories.
BAP1 block: human BAP1 deubiquitinase inhibition. hit rate 0.48% among 72,000. recombinant BAP1, Ub-AMC hydrolysis fluorescence kinetic; hits give low values. AID 436. calls only at 20 µM. Q92560;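 active = activity remaining at or below 50% of control, provided the compound also passes the data quality filters; inactive = the rest, including low values that fail the filters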;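 note: 100% = DMSO wells rate and 0% = substrate alone blank rate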
sEH inhibitor: blocks human soluble epoxide hydrolase activity; inhibition, % at 2 µM; hit rate 0.34% among 91,000; recombinant human sEH enzymatic activity assay; in the data active = inhibition above about 80%
Target sequence (P34913 whole entry, looked up): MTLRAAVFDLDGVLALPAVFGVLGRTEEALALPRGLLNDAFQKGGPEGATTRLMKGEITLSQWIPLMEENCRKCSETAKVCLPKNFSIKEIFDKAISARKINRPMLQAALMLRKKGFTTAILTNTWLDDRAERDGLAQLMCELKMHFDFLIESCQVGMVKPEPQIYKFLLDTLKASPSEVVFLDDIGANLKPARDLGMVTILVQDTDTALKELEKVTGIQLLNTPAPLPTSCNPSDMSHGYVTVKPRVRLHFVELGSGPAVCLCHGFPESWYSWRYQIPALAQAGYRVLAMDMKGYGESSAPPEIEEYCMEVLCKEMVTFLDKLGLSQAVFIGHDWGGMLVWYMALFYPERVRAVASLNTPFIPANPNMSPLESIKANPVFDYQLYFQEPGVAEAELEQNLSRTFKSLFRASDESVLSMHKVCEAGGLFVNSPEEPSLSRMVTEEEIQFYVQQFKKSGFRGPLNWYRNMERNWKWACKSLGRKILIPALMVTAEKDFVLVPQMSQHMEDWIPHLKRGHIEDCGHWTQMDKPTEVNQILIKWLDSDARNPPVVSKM
PLAP activator: activators of human placental alkaline phosphatase | P05187 | purified PLAP enzyme, luminescent substrate read-out; hits give high values | activation fold at 20 µM | hit rate 1.2% among 96,000 | AID 696; in the data active = activation fold above about 2
sEH act: soluble epoxide hydrolase (human) activation | activation, % at 2 µM | AID 717 | hit rate 0.04% among 91,000 | purified human sEH enzymatic activity, activator screen; in the data active = activation above about 37%
Active calls of the source: *; ! = repeats disagree. Sampled rows, rich in hits. Any-hit rate of the full collection: about 1.3%.

O=C1c2ccccc2C(=O)c2cc(I)ccc21 was read as BAP1 block inactive.
Screening O=C(Nc1ccc(-c2nc3ccccc3o2)c(O)c1)c1ccc(Br)cc1 returned BAP1 block inactive.
Screening CCc1ccccc1OCc1nc2ccc(S(=O)(=O)N3CCOCC3)cc2[nH]1 returned sEH inhibitor 33.5, PLAP activator 2* and sEH act -32.2.
`COCCNC(=O)c1ccc2c(c1)NC(=O)CS2` gave BAP1 block inactive, sEH inhibitor 1.7, PLAP activator 1.1 and sEH act -4.8.
Screening Cc1ccccc1C(=O)NNC(=S)NC(=O)COc1ccccc1 returned sEH inhibitor -10.7, PLAP activator 2.4* and sEH act 12.0.
For Cc1cc(C(=O)NNC(=S)NCC2CCCO2)cs1 (stereo not given) the results were sEH inhibitor 6.3, PLAP activator 2.2* and sEH act -5.7.
`O=c1c(-c2ccc(O)cc2)coc2cc(O)ccc12` gave BAP1 block active.
CC1=C(C(=O)OCCc2ccccc2)C(c2cc3c(cc2[N+](=O)[O-])OCO3)C2=C(CC(c3ccccc3)CC2=O)N1 (stereo not given) was read as BAP1 block inactive.
Screening CCOC(=O)C(CSCC(=O)c1ccc(Cl)cc1Cl)NC(=O)OC(C)(C)C (stereo not given) returned sEH inhibitor 4.2, PLAP activator 2* and sEH act -6.1.
C=C(C)C(=O)OC1(C(F)(F)F)Oc2cc(C)ccc2NC1=O (stereo not given) was read as sEH inhibitor -41.1, PLAP activator 1.1 and sEH act 40.6*.
Screening O=C(Nc1ccc(Cc2ccncc2)cc1)C1CCC(N2C(=O)C3C4C=CC(C4)C3C2=O)CC1 (stereo not given) returned sEH inhibitor 71.7, PLAP activator 2.1* and sEH act -72.1.
`O=C(NCCCn1ccnc1)c1cn(-c2ccccc2)nc1-c1ccc(F)cc1` gave BAP1 block inactive, sEH inhibitor 5.2, PLAP activator 2.3* and sEH act -4.6.
Cc1nc(SCC(=O)c2ccccc2)n[nH]1 was read as BAP1 block inactive, sEH inhibitor -11.1, PLAP activator 2.2* and sEH act 9.4.
For CC(C)(C)c1ccc(OCC(=O)Nc2ccc(-c3nc4cccnc4o3)cc2)cc1 the results were sEH inhibitor -5.2, PLAP activator 2* and sEH act 6.7.
For CC1=CC(C)(C)N2C(=O)C3(N=C(N)NC(Nc4ccccc4)=N3)c3cc(C)cc1c32 (stereo not given) the results were BAP1 block inactive, sEH inhibitor -1.8, PLAP activator 2.1* and sEH act 3.0.
For Cc1sc2c3c(ccc2[n+]1CCO)CCCC3 the results were BAP1 block inactive.
`CC1CC(C)CN(S(=O)(=O)c2ccc(C(=O)N=c3sc4cc([N+](=O)[O-])ccc4n3C)cc2)C1` (stereo not given) gave BAP1 block inactive.
Cc1cc(C)cc(OCC(=O)Nc2nonc2NC(=O)COc2cc(C)cc(C)c2)c1 was read as sEH inhibitor 7.7, PLAP activator 2.3* and sEH act -6.2.
Screening Cc1cnn(C(=S)NCC2CCCO2)c1 (stereo not given) returned BAP1 block inactive and PLAP activator 2.1*.
For CCNc1cc2oc(=O)c(CN3CCOCC3)c(C)c2cc1C the results were sEH inhibitor -5.7, PLAP activator 2* and sEH act 6.0.
CCN(Cc1nc2ccccc2c(=O)[nH]1)Cc1nc2cc(OC)c(OC)cc2c(=O)[nH]1 was read as BAP1 block inactive, sEH inhibitor -10.2, PLAP activator 2.2* and sEH act 12.9.
c1ccc(-c2cc(-c3ccncc3)c3c(ccc4ccccc43)n2)cc1 was read as BAP1 block inactive.
Screening Nc1nc2ccccc2n1CCOc1ccc2ccccc2c1 returned BAP1 block inactive.
Screening O=C(Nc1ccc2c(c1)OCO2)c1ccncc1 returned BAP1 block inactive, sEH inhibitor -19.1, PLAP activator 0.9 and sEH act 20.6.
For CCN(CC)c1ccc2cc(C(N)=O)c(=Nc3ccccc3F)oc2c1 the results were BAP1 block inactive.
CCN(CC)S(=O)(=O)c1ccc2oc(C(=O)NCCCN3CCOCC3)c(C)c2c1 was read as sEH inhibitor 19.9, PLAP activator 2* and sEH act -18.3.
Cc1c(NC(=O)CSc2nc3ccc(Cl)cc3[nH]2)c(=O)n(-c2ccccc2)n1C was read as sEH inhibitor -16.1, PLAP activator 2* and sEH act 14.8.
For COc1ccccc1NC(=O)COc1ccc(/C=N/NS(=O)(=O)c2ccc(C)cc2)cc1 the results were sEH inhibitor -7.8, PLAP activator 1.1 and sEH act 8.3.
O=C(Nc1cc2cc([N+](=O)[O-])ccc2oc1=O)c1ccc(Br)cc1 was read as BAP1 block inactive.
Screening COc1ccccc1CNc1ncnc2nc[nH]c12 returned BAP1 block inactive and PLAP activator 2.1*.
`Cc1cc2oc(=O)cc(CN3CCOCC3)c2cc1C` gave sEH inhibitor -4.8, PLAP activator 0.7 and sEH act 1.1.
`CCOC(=O)c1c(NC(=O)c2ccc(S(=O)(=O)N3CCCc4ccccc43)cc2)sc2c1CCCCC2` gave BAP1 block inactive.
`CN(C)c1cc(Nc2ccccc2)c2c3c(onc13)-c1ccccc1C2=O` gave BAP1 block inactive.
For O=C(Nc1cccc(Br)c1)c1ccc(Cl)c(S(=O)(=O)N2CCOCC2)c1 the results were sEH inhibitor 95.0* and sEH act -94.7.
COC(=O)c1ccccc1NC(=O)c1cc2nc(-c3cccs3)cc(C(F)(F)F)n2n1 was read as BAP1 block inactive.
Cc1ccc(-n2c(-c3c(-c4ccccc4)noc3C)n[nH]c2=S)cc1 was read as sEH inhibitor -8.8, PLAP activator 2.1* and sEH act 10.3.
CC(C)c1ccc(C2NC(C(=O)O)CS2)cc1 (stereo not given) was read as sEH inhibitor -14.6, PLAP activator 2* and sEH act 12.0.
Screening OC(CN1CCCC1)Cn1c2ccccc2c2ccccc21 (stereo not given) returned BAP1 block inactive.
O=C(C1CCN(C2CC(=O)N(Cc3ccccc3)C2=O)CC1)N1CCCCCC1 (stereo not given) was read as BAP1 block inactive, sEH inhibitor -2.9, PLAP activator 2* and sEH act 5.4.
`Cn1c(C(O)c2ccc3c(c2)OCO3)nc2ccccc21` (stereo not given) gave BAP1 block inactive, sEH inhibitor -0.1, PLAP activator 1.4 and sEH act 0.0.
Screening CCN(CC(=O)NC(c1ccccc1)c1ccccc1)Cc1nc2ccccc2c(=O)[nH]1 returned sEH inhibitor 8.0 and sEH act -4.7.
`O=S(=O)(N=Cc1ccccc1)c1cccs1` gave BAP1 block inactive.
`O=C(CSc1n[nH]c(-c2ccncc2)n1)c1ccccc1` gave BAP1 block inactive, sEH inhibitor 4.8, PLAP activator 0.9 and sEH act -4.4.
